SMILES strings stand for the structures. Compounds without any hit were thinned out: in the full panel of roughly 83,000, 20% have a hit.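 Negative percent growth values reflect cell death: -40 means 40% of the cells present at the start died, and -100 means all died.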 Unmarked numbers belong to inactive results. The source made the active and inactive calls. The calls were made as follows: active = growth percent below 10; inactive = the rest.

The first test has as its system NCI-H322M lung. The test is described as follows: NCI-60 one-dose screen, 48 h (100 = growth as untreated, 0 = no growth, -100 = all killed). Particulars: 10 µM.
As to `COc1ccc(-c2nc(S(=O)(=O)c3ccc(C)cc3)c(S(=O)(=O)CC(=O)N(C)Cc3ccccc3)o2)cc1`, the growth was 93.1%.

Turning to `COc1ccc(C=CC(=O)c2ccc(-n3c(C)nc4c(cnn4-c4ccccc4)c3=O)cc2)cc1`, the growth was 107%.

`O=S(=O)(Nc1ncccn1)c1ccc(-n2c(-c3ccc(Br)cc3)nc(-c3ccccc3)c2-c2ccccc2)cc1`: the growth is 64.1%.

For the molecule `COc1cc(/C=C/C(=O)c2ccc(NC(=O)CSc3nnc(-c4c[nH]c5ccccc45)n3-c3ccccc3)cc2)cc(OC)c1OC`, the growth was 90.5%.

`CCCn1c(=O)c2[nH]c(-c3ccc(OCc4nc5ccccc5[nH]4)cc3)nc2n(CCC)c1=O`: the growth was 59.7%.

As for `Cc1ccc2nc(COc3ccc(C(=O)NNC(=S)NC(=O)c4ccccc4)cc3)[nH]c2c1`, the growth was 80.7%.

As for `COc1nccnc1NS(=O)(=O)c1ccc(NC2=C(Cl)C(=O)c3nc(C)ccc3C2=O)cc1`, the growth was 101%.

Turning to `N#Cc1c(NC(=O)c2ccc(C(O)(C(F)(F)F)C(F)(F)F)cc2)sc2c1CCC(=O)C2`, the growth was 19.1%.

Turning to `O=C(Cn1nc(-c2ccccc2)ccc1=O)NNC(=S)NC1CCCCC1`, the growth is 99.6%.

Take `O=C(/C=C/Nc1ccccc1)c1ccc2c(c1)Nc1ccccc1S2`: the growth was 75.7%.

As for `CC1(c2ccccc2)NC(=O)N(CC(=O)Nc2ccc(C(=O)/C=C/c3ccc(Br)cc3)cc2)C1=O` (centres undefined), the growth was 78.1%.

The test system of another test is HOP-62 NSCLC. Described as above. Particulars: 10 µM.
On to `O=c1oc2ccc(-c3ccc(F)cc3F)cc2c(=O)n1-c1ccc(F)c(Cl)c1`, for which the growth was -25.9% (active).

On to `O=C(c1ccc(O)cc1)C1[C@H](c2ccccc2Br)[C@@H](c2ccccc2)NC12C(=O)Nc1ccc(Br)cc12` (some centres undefined), for which the growth is 53.2%.

Take `O=C(Nc1cccc(-c2cn(-c3ccc4oc(=O)ccc4c3)nn2)c1)Nc1cc(C(F)(F)F)cc(C(F)(F)F)c1`: the growth was 1.89% (active).

Consider `O=C1N/C(=N\c2nccs2)S/C1=C\c1cccs1`, for which the growth was 33.6%.

In the case of `COc1ccc2[nH]c(O)c(N=NC(=O)COc3ccc(NC(=O)Nc4ccc(Cl)cc4)cc3)c2c1`, the growth was -41.1% (active).

Take `COc1ccc(OC)c(-c2cc(-c3c[nH]c4ccccc34)nc(N)c2C#N)c1`: the growth was 10% (active).

Turning to `N#Cc1ccc(-c2nn(-c3ccc(C(=O)O)cc3)cc2CNc2ccc(Oc3ccccc3)cc2)cc1`, the growth was 37.4%.

On to `N#Cc1ccc(-c2nn(-c3ccc(C(=O)O)cc3)cc2CNc2cc(Cl)cc(C(F)(F)F)c2)cc1`, for which the growth is 6.03% (active).

Regarding `CO[C@@H]1CSS[C@H]1Cn1nc(-c2ccc(Oc3ccccc3)cc2)c2c(N)ncnc21`, the growth was 111%.

As for `Cc1ccn2c(C(=O)c3ccc(Br)cc3)cc(-c3cc(-c4ccc(N(C)C)cc4)c(C#N)c(N)n3)c2c1`, the growth was 78.8%.

On to `O=c1c2ccccc2nc(COc2ccccc2)n1/N=C/c1ccc(F)cc1`, for which the growth is 105%.

As for `Nc1nc(Nc2ccc(Cl)cc2)nn1Cc1cccc(Br)c1`, the growth was 52.5%.

For the molecule `CC(C)CCSc1nc(NC2CC2)c(C#N)c(-c2ccc(C(C)C)cc2)n1`, the growth is 94.9%.

With `COc1cccc(-c2ccc(/C=N/NC(=O)c3[nH]c4ccc(Br)cc4c3-c3ccccc3)o2)c1`, the growth was 12.8%.

For the molecule `COc1ccc2nc(Cl)c(-c3cc(-c4ccccc4)nc(=O)[nH]3)cc2c1`, the growth is 69.9%.

`COc1cc2c(c(OC)c1OC)C(=O)CC(c1cccc(NC(=O)c3cccc(N)c3)c1)O2` (centres undefined): the growth is 100%.

As for `COc1ccc(-c2nc(S(=O)(=O)c3ccccc3)c(S(C)(=O)=O)o2)cc1`, the growth is 96.7%.

For the molecule `CN1CCN(c2ccc(C(=O)/C=C/c3ccc(C#N)cc3)cc2)CC1`, the growth is 89.1%.

Turning to `O=C(NO)c1ccc(Cn2ccc3c(NCc4ccccc4)ncnc32)cc1`, the growth was 12.7%.

As to `O=C(O)CCCCCCCCCCN1C(=O)/C(=C/c2cnc(-c3ccccc3)s2)SC1=S`, the growth is 115%.

Turning to `Cc1cc(=O)oc2cc(OCCCCOc3ccc(/C=C/C(=O)Nc4ccccc4[N+](=O)[O-])cc3)ccc12`, the growth is 109%.

With `CCOC(=O)CNC(=O)CN(Cc1ccccc1)C(=O)[C@@]1(C)CCC[C@]2(C)[C@H]3CC4C(C(C)C)=C[C@]3(CC[C@H]21)[C@@H]1C(=O)CCC(=O)[C@H]41`, the growth is 92.3%.

As to `Cc1ccc(-c2cc(-c3cc4ccccc4nc3Cl)[nH]c(=O)n2)cc1`, the growth was -9.15% (active).

The values are drawn from PubChem BioAssay (NCI).
